Not all results are given here.
aSyn UTR act: Activators via SNCA 5'UTR binding, MLPCN | alpha-synuclein 5'UTR reporter, activators screen | activity score, % (tested at 7.5 µM), hits read low | hit rate 7.1% among 300,000; in the data active = activity score below about -60%
* = called active by the depositor.

SMILES	aSyn UTR act
Cc1ccc(-n2ncc3c(SCc4cccc(C)c4)ncnc32)cc1	-90*
Cc1c(CCC(=O)N2CCC[C@H]2C(=O)O)c(=O)oc2cc3oc4c(c3cc12)CCCC4	77
CCc1ccc(NC(=O)c2nc(S(=O)(=O)Cc3ccccc3)ncc2Cl)cc1	91
Cc1ccc2[nH]c(=O)c(-c3nc4ccccn4c3NCc3ccco3)cc2c1	-100*
Clc1ccc2nc(N3CCCCC3)sc2c1	-148*
O=C(Nc1nc(-c2ccccc2)cs1)Nc1ccc(F)cc1F	-63*
COc1cccc(COc2ccc3c(C)cc(=O)oc3c2)c1	-164*
Cc1ccc(NCC(=O)N/N=C\C(Br)=C\c2ccccc2)cc1	-65*
COc1ccc(NC(=O)Nc2ccccc2OC)cc1	-96*
O=C(CC(Nc1ccc(F)cc1)C(=O)O)c1ccccc1 (stereo not given)	-171*
Nc1nn(-c2cccc(F)n2)cc1-c1ccccc1	-113*
CCOC(=O)N1CCN(C(=O)c2cc(COc3cccc(C(F)(F)F)c3)on2)CC1	-92*
COc1ccc(C(=O)/C=C2\Sc3ccccc3N2C)cc1	-179*
O=C(/C=C/c1ccc(Cl)cc1)NCCc1ccccc1	-67*
Cc1cccc(-c2noc(CSc3ccccc3)n2)c1	-170*
Cc1csc2nc(CSc3nc4ccccc4o3)c(Br)n12	-129*
O=C(NCCS(=O)(=O)NCCc1ccccc1)c1ccccc1	-62*
Cc1ccc(/C=C/C(=O)Nc2nc3ccccc3[nH]2)cc1	-186*
O=C1N=c2ccccc2=C1c1sc(Nc2cccc(O)c2)nc1O	-90*
CCc1c(C)nc2cc(-c3cccc(Br)c3)[nH]n2c1=O	-199*
Cc1ccc(C(=O)C2Oc3ccccc3C3CC(c4ccc(C)cc4)=NN23)cc1 (stereo not given)	-82*
Cc1ccn(-c2ccc(NC(=O)c3cccs3)cc2)n1	-63*
COc1ccc(/C=C/C(=O)Nc2ccccc2C(=O)O)cc1	83
CCOC(=O)c1snc(C(=O)NC2CCCCC2)c1N	-150*
CSc1ccc(C(=O)/C=C/c2ccc(N)cc2)cc1	-204*
SMILES	aSyn UTR act
CCOC(=O)c1ccc(NC(=S)Nc2ccccc2)cc1	-147*
COc1ccc(-c2cc3nc(C)n(N)c(=O)c3s2)cc1	115
c1ccc(Cc2nnc(-c3ccccc3)o2)cc1	-120*
O=C(/C=C/c1ccccc1)c1c[nH]c2ccccc12	-98*
Cc1cc(C(=O)CSc2ccc(Cl)cc2)cc(C)c1OC(=S)N(C)C	-179*
Nc1nc2ccccc2n1/N=C/c1ccc([N+](=O)[O-])s1	83
O=C(CCOc1ccccc1F)N1CCN(c2ccccc2O)CC1	-75*
CCN1CCN(Cc2ccc(NC(=O)Nc3ccc(SC)cc3)cc2)CC1	-103*
COc1ccc(C(=S)Nc2ccc(C)cc2)cc1	-153*
O=C(Nc1cccc(Cl)c1)Nc1ccc2nccnc2c1	-163*
c1ccc(COc2ccc(Nc3ncnc4nc[nH]c34)cc2)cc1	-85*
CC1(C)Cc2nc3oc4c(=S)nc[nH]c4c3cc2CO1	-64*
N#C/C(=C/c1ccncc1)c1nc2ccccc2s1	-89*
CCCCc1c(C)[nH]c2nc3ccccc3n2c1=O	-97*
O=c1cc(-c2ccc(O)cc2)oc2ccccc12	-138*
CC(C)(C)n1ncc2c(=O)n(CC(=O)NCc3ccco3)cnc21	-93*
CN(C)c1nc(F)c(F)c(S(=O)(=O)c2ccccc2)c1F	-94*
Cc1ccc(Nc2ncccc2C(N)=O)cc1	-139*
COc1ccc(CCC(=O)NCCOc2ccccc2Cl)cc1	-92*
CCOC(=O)c1ccc(CSc2nnc(N)s2)cc1	-74*
Nc1c(C(=O)c2ccc(Br)s2)oc2ccccc12	-149*
O=C(NCc1ccc(Cl)cc1Cl)Nc1ccccc1	-91*
O=C(OCC(=O)N1CCN(c2ccccc2)CC1)c1ccccc1[N+](=O)[O-]	-141*
Fc1cc(Cl)c(OCc2noc(-c3ccsc3)n2)c(Cl)c1	-81*
O=[N+]([O-])c1cccc(/C=N/N2CCN(Cc3ccccc3)CC2)c1	-115*
SMILES	aSyn UTR act
O=C(NNC(=O)c1cc2ccccc2oc1=O)c1ccccc1	-108*
O=C(Nc1ccc(Cl)c(S(=O)(=O)N2CCOCC2)c1)c1ccc2c(c1)OCCO2	-65*
CC1CCN(C(=O)CSc2nnc(-c3cccs3)o2)CC1	-79*
O=C(/C=C/Nc1ccccc1C(F)(F)F)c1ccco1	-321*
Cc1ccccc1C(=O)NCC(=O)c1ccccc1	-135*
Cc1ccc(/C=C/c2nnc(-c3ccc(C)cc3)o2)cc1	-69*
COc1ccc(C(=O)Nc2nccs2)cc1[N+](=O)[O-]	-74*
CCN(CC)CCOC(=O)C(Cc1ccco1)Cc1cccc2ccccc12 (stereo not given)	104
CCCC(=O)NC(c1ccc2c(c1)OCO2)c1cc(Cl)c2cccnc2c1O (stereo not given)	80
CC(C)c1nnc(NC(=O)c2ccc3ccccc3c2)s1	-64*
O=C(Nc1ncc(Cc2ccc(SC(F)F)cc2)s1)c1ccc(OC(F)F)cc1	-129*

Compound activity from PubChem BioAssay.
